Inconclusive results are not listed. The source made the active and inactive calls. The call rests on the fitted dose curve; in most records, active means well fitted cell-killing curve with a large enough effect in the repeat runs; inconclusive means weak or mixed curves; inactive means flat fitted curve, though single readings scatter.

This assay is described as follows: qHTS RealTime-Glo MT Cell Viability Assay in HepG2 cells - 24 hour (AID 1224867). Further: nearly all actives have a fitted effect of over 50% in size. To be noted: RealTime-Glo luminescence; series mostly up to 76.8 µM. The text has this: U.S. Tox21 Program National Center for Advancing Translational Sciences [NCATS] NIH Chemical Genomics Center [NCGC] U.S. Environmental Protection Agency [EPA] National Institutes of Environmental Health Sciences [NIEHS] National Toxicology Program [NTP] U.S. Food and Drug Administration [FDA] Tox21 Assay Overview: Measure of cell viability is critical in the cell-base assay. Analysis of cell viability is necessary for the characterization of cell responses to cytotoxic drugs and environmental stress. A RealTime-Glo MT Cell Viability Assay to monitor cell viability in real time of continues cell culture during 40 hours of compound treatment was used to screen Tox21 10K library compounds in HepG2 cells. The RealTime-Glo MT Cell Viability Assay is a nonlytic, homogeneous, bioluminescent method to measure cell viability in real time using a simple, plate-based method. The assay involves adding NanoLuc luciferase and a cell-permeant prosubstrate to cells in culture. Viable cells reduce the proprietary prosubstrate to generate a substrate for NanoLuc luciferase. This substrate diffuses from cells into the surrounding culture medium, where it is rapidly used by the NanoLuc Enzyme to produce a luminescent signal. The signal correlates with the number of viable cells, making the assay well suited for cytotoxicity studies.
Tox21 Assay Protocol Summary: The mixture of HepG2 cell suspension and reagents were dispensed at 600cells/6 ul/well in 1536-well tissue culture treated black solid bottom plates using a Multidrop dispenser. After the assay plates were incubated at a 37 C/5% CO2 incubator for 5 hours, 23 nL of compounds dissolved in DMSO, positive and negative controls was transferred to the assay plate by a pintool work station. The plates were incubated at 37 C for 40 hours. The luminescence intensity were measured at 0h, 8h, 16h, 24h, 32h and 40h time points using ViewLux plate reader during compound treatment.
Background: qHTS replaces the single test concentration by a dilution series.
Consider `Nc1cccc(O)c1`, for which the molecule was called inactive.
As for `O=C1CCCC(=O)O1`, the entry is “inactive”.
As for `COC(=O)CCCCCCCC(=O)OC`, the entry is “inactive”; as for `CC(=O)c1sc(C)nc1C`, “inactive”.
For `CC(N)C(=O)OC(C)(C)Cc1ccc(Cl)cc1` (stereo not given) the value was “inactive”; for `NCCS`, “inactive”; for `CC(CN)CC(C)(C)CCN` (stereo not given), “inactive”.
With `C=C(C)C(=O)OCc1ccccc1`, the call was inactive.
`C=CC(OCC)OCC`: the call was inactive.
Regarding `O=C(c1ccc(O)cc1)c1ccc(O)c(O)c1O`, the outcome was inactive.
As for `CCOc1cc(NC(C)=O)ccc1C(=O)OC`, the entry is “inactive”; as for `CC1COc2ccccc2N1` (stereo not given), “inactive”.
As to `COc1ccc(OC)c(Cl)c1`, the outcome was inactive.
For `CC(C)=O`, the result was inactive.
As to `O=C(O)C(=O)Cc1ccccc1`, the molecule was called inactive.
Take `CC(C)CCCCOC(=O)c1ccccc1C(=O)OCCCCC(C)C`: the call was inactive.
Take `C=COCCOCCOCCOC=C`: the call was inactive.
As for `O=C(OCC(O)CO)c1ccccc1Nc1ccnc2c(C(F)(F)F)cccc12` (stereo not given), the molecule was called inactive.
With `CCCCNc1ccc(C(=O)OCCN(C)C)cc1`, the result was inactive.
Consider `CC(C)N(c1ccccc1)C(C)C`, for which the outcome was inactive.
As to `Cc1ccccc1OCC(O)CO` (stereo not given), the molecule was classed as inactive.
As for `O=C(O)Cc1cn(-c2ccccc2)nc1-c1ccc(Cl)cc1`, the result was inactive.
As for `O=C(/N=N/C(=O)OCc1ccccc1)OCc1ccccc1`, the molecule was called inactive.
For `CCOC(=O)[C@H](CCc1ccccc1)N[C@@H](C)C(=O)N1C(=O)N(C)C[C@H]1C(=O)O` the value was “inactive”; for `CNC(=O)[C@H]1O[C@@H](n2cnc3c(NCc4cc(Cl)ccc4OCc4cc(C)no4)ncnc32)[C@H](O)[C@@H]1N`, “inactive”.
As to `O=C1c2ccccc2C(=O)c2cc(S(=O)(=O)O)ccc21`, the result was inactive.
As for `CC(C)=CCOC(=O)c1ccccc1`, the entry is “inactive”.
On to `CNS(=O)(=O)CCc1ccc2[nH]cc(C3CCN(C)CC3)c2c1`, for which the molecule was classed as inactive.
As for `O=C(Nc1ccc(Cl)c(Cl)c1)C1CC1`, the call was inactive.
For `CCC(C)(CCC(C)C)C(=O)O` (stereo not given) the value was “inactive”; for `O=S(=O)(O)CCN1CCN(CCO)CC1`, “inactive”.
On to `CC(C)C[C@H](NC(=O)CNC(=O)[C@H](Cc1ccc(O)cc1)NC(=O)[C@H](CO)NC(=O)[C@H](Cc1c[nH]c2ccccc12)NC(=O)[C@H](Cc1cnc[nH]1)NC(=O)[C@@H]1CCC(=O)N1)C(=O)N[C@@H](CCCN=C(N)N)C(=O)N1CCC[C@H]1C(=O)NCC(N)=O` (stereo in doubt), for which the molecule was called inactive.
With `CCC(C)NC(N)=O` (stereo not given), the molecule was called inactive.
For `CN(C)c1ccc(C=O)cc1`, the molecule was classed as inactive.
Take `CCCCNC1CC(C)(C)NC(C)(C)C1`: the outcome was inactive.
`COC(=O)[C@@H]1[C@H]2C[C@H]3c4[nH]c5ccccc5c4CCN3C[C@@H]2CC[C@@H]1O`: the outcome was inactive.
`CCCOC(=O)C(C)O` (stereo not given): the molecule was called inactive.
`CN=C(NC#N)Nc1ccc(C2=NNC(=O)CC2C)cc1` (stereo not given): the molecule was classed as inactive.
With `CC(CO)c1ccccc1` (stereo not given), the outcome was inactive.
For `Nc1ccc2cc(S(=O)(=O)O)cc(O)c2c1` the value was “inactive”.

For the origin of these results see PubChem BioAssay (Tox21).
